Experimental data: PubChem BioAssay (NCATS)
Records with an inconclusive call do not appear. Calls of active or inactive are those of the source. Calls come from the whole dose curve; as a rule, active = well fitted inhibition curve with a large enough effect; inconclusive = small, poorly fitted or top-dose-only effect; inactive = flat fitted curve, though single readings scatter.

system: CRL-7250; assay: qHTS assay to identify novel small-molecules to repurpose for Merkel cell carcinoma treatment (AID 1296009); settings: MCC and control cell lines, CellTiter-Glo viability, 72 h; series mostly up to 92 µM; activity change, negative = cytotoxicity: at the top concentration; note: nearly all actives have a fitted effect of over 60% in size
Procedure, shortened: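 Luminescence from CellTiter-Glo, read 10 min after addition at room temperature, reported viability following a 72 hr, 37 degree celsius treatment with NPC or MIPE compounds in titration; values normalized to plate controls.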

Row | Structure (SMILES) | outcome
1 | CC(=O)c1c(O)cc2cccc3c2c1CC(C)(O)O3 (configuration not stated) | inactive
2 | COC(=O)c1cc(Br)cnc1N1CCC(NC2CCCCC2)C(O)C1 (configuration not stated) | inactive
3 | Cc1ncc(Cl)cc1NCc1ccc(C(=O)NC(CC2CCCC2)C(=O)NC2CC2)s1 (configuration not stated) | inactive
4 | CC1=C2CC(C)(C)CC2C(O)C2=C(C1)C(=O)OC2O (configuration not stated) | inactive
5 | COc1ncc2cc(C(=O)Nc3cc(C(=O)NCc4cccc(Cl)c4)ccc3Cl)c(=O)[nH]c2n1 | inactive
6 | CC1(C)CC2C3=CCC4C5(C)CCC(OC6OC(CO)C(O)C(OC7OC(CO)C(O)C(OC8OC(CO)C(O)C(OC9OC(COC%10OC(CO)C(O)C(O)C%10O)C(O)C(O)C9O)C8O)C7O)C6O)C(C)(C)C5CCC4(C)C3(C)CCC2(C(=O)O)CC1O (configuration not stated) | inactive [at 9.27 µM]
7 | CCC(CC)C(=O)Nc1sc2c(c1C#N)CCC(C(C)(C)CC)C2 (configuration not stated) | inactive
8 | C[C@H](NCc1ccc(OCc2ccccc2F)cc1)C(N)=O | inactive
9 | C/C=C/C=C/C(O)=C1/C(=O)[C@]2(C)C(=O)[C@@](C)(O)[C@H]1[C@H]([C@@]1(C)OC(=O)C(C)=C1O)[C@H]2C(=O)CC/C=C/C | inactive [at 17.4 µM]
10 | CC(C)(C)OC(=O)c1ncn2c1C(C)(C)Nc1ccccc1-2 | inactive
11 | C/C(=C\CCC1(C)C2CC3C(C2)C31C)C(=O)O (configuration not stated) | inactive
12 | C[C@@H]1O[C@@H](O[C@H]2[C@H](OC(=O)[C@]34CCC(C)(C)C[C@H]3C3=CCC5[C@@]6(C)C[C@@H](O)[C@@H](O[C@@H]7O[C@H](CO)[C@@H](O)[C@H](O)[C@H]7O)[C@@](C)(CO)C6[C@H](O)C[C@@]5(C)[C@]3(C)CC4)OC[C@H](O)[C@@H]2O)[C@H](O)[C@H](O[C@@H]2OC[C@](O)(CO)[C@H]2O)[C@H]1O[C@@H]1OC[C@@H](O)[C@H](O[C@H]2O[C@H](C)[C@@H](O)[C@H](O)[C@@H]2O)[C@H]1O (some centres not stated) | inactive [at 9.27 µM]
